PubChem BioAssay
Active and inactive are the calls of the source.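 How the source made its calls, unless noted: active means normalized viability below 100% at a tested concentration; inactive means the rest.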

Experiments:
[1] = drug combination growth inhibition, ovarian cancer – cell-based, oncology-focused library, rucaparib conditional, profiling panel (AID 1508598); conditions: patient-derived ovarian cancer cells, CellTiter-Glo viability, 144 h, stronger effect = lower value
[2] = MELAS cybrid and Rieske KO viability enhancers – cell-based, MELAS cybrids, Rieske KO mouse fibroblasts, CellTiter-Glo, primary screen (AID 1508586;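 active means mean z-score across replicates of 1.96 or higher in either the MELAS or the Rieske mutant cell line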;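 further: z relative to plate mean and SD of compound and empty wells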); conditions: low glucose
[3] = at 0.000305 µM, OCI-C5x cells, with rucaparib 10 µM, 100% = cells with rucaparib alone
[4] = at 0.000305 µM, OCI-C5x cells, without rucaparib
[5] = at 0.000305 µM, OCI-P5x cells, with rucaparib 20 µM, 100% = cells with rucaparib alone
[6] = at 0.000305 µM, OCI-P5x cells, without rucaparib
[7] = at 0.00122 µM, OCI-C5x cells, with rucaparib 10 µM, 100% = cells with rucaparib alone
[8] = at 0.00122 µM, OCI-C5x cells, without rucaparib
[9] = at 0.00122 µM, OCI-P5x cells, with rucaparib 20 µM, 100% = cells with rucaparib alone
[10] = at 0.00122 µM, OCI-P5x cells, without rucaparib
[11] = at 0.00488 µM, OCI-C5x cells, with rucaparib 10 µM, 100% = cells with rucaparib alone
[12] = at 0.00488 µM, OCI-C5x cells, without rucaparib
[13] = at 0.00488 µM, OCI-P5x cells, with rucaparib 20 µM, 100% = cells with rucaparib alone
[14] = at 0.00488 µM, OCI-P5x cells, without rucaparib
[15] = at 0.0195 µM, OCI-C5x cells, with rucaparib 10 µM, 100% = cells with rucaparib alone
[16] = at 0.0195 µM, OCI-C5x cells, without rucaparib
[17] = at 0.0195 µM, OCI-P5x cells, with rucaparib 20 µM, 100% = cells with rucaparib alone
[18] = at 0.0195 µM, OCI-P5x cells, without rucaparib
[19] = at 0.0781 µM, OCI-C5x cells, with rucaparib 10 µM, 100% = cells with rucaparib alone
[20] = at 0.0781 µM, OCI-C5x cells, without rucaparib
[21] = at 0.0781 µM, OCI-P5x cells, with rucaparib 20 µM, 100% = cells with rucaparib alone
[22] = at 0.0781 µM, OCI-P5x cells, without rucaparib
[23] = at 0.313 µM, OCI-C5x cells, with rucaparib 10 µM, 100% = cells with rucaparib alone
[24] = at 0.313 µM, OCI-C5x cells, without rucaparib
[25] = at 0.313 µM, OCI-P5x cells, with rucaparib 20 µM, 100% = cells with rucaparib alone
[26] = at 0.313 µM, OCI-P5x cells, without rucaparib
[27] = at 1.25 µM, OCI-C5x cells, with rucaparib 10 µM, 100% = cells with rucaparib alone
[28] = at 1.25 µM, OCI-C5x cells, without rucaparib
[29] = at 1.25 µM, OCI-P5x cells, with rucaparib 20 µM, 100% = cells with rucaparib alone
[30] = at 1.25 µM, OCI-P5x cells, without rucaparib
[31] = at 5 µM, OCI-C5x cells, with rucaparib 10 µM, 100% = cells with rucaparib alone
[32] = at 5 µM, OCI-C5x cells, without rucaparib
[33] = at 5 µM, OCI-P5x cells, with rucaparib 20 µM, 100% = cells with rucaparib alone
[34] = at 5 µM, OCI-P5x cells, without rucaparib

CO[C@H]1C[C@@H]2CC[C@@H](C)[C@@](O)(O2)C(=O)C(=O)N2CCCC[C@H]2C(=O)O[C@H]([C@H](C)C[C@@H]2CC[C@@H](O)[C@H](OC)C2)CC(=O)[C@H](C)/C=C(\C)[C@@H](O)[C@H](OC)C(=O)[C@H](C)C[C@H](C)/C=C/C=C/C=C/1C
inactive: viability [1, 3] 117% | viability [1, 4] 111% | viability [1, 8] 102% | viability [1, 15] 101% | viability [1, 19] 103% | viability [1, 23] 107% | viability [1, 27] 105% | viability [1, 31] 118% | viability [1, 32] 107%
active: viability [1, 5] 87.8% | viability [1, 6] 75.2% | viability [1, 7] 99.6% | viability [1, 9] 91.5% | viability [1, 10] 64.8% | viability [1, 11] 94.9% | viability [1, 12] 95.5% | viability [1, 13] 83.5% | viability [1, 14] 62.3% | viability [1, 16] 95.6% | viability [1, 17] 87.8% | viability [1, 18] 62.5% | viability [1, 20] 89.7% | viability [1, 21] 92.1% | viability [1, 22] 60% | viability [1, 24] 97.8% | viability [1, 25] 94.8% | viability [1, 26] 63.9% | viability [1, 28] 99.2% | viability [1, 29] 93.7% | viability [1, 30] 61.2% | viability [1, 33] 65% | viability [1, 34] 61%

CCC1=CC2CN(C1)Cc1c([nH]c3ccccc13)[C@@](C(=O)OC)(c1cc3c(cc1OC)N(C)[C@H]1[C@@](O)(C(=O)OC)[C@H](OC(C)=O)[C@]4(CC)C=CCN5CC[C@@]31[C@H]54)C2 (stereo not given in full)
active: viability [1, 5] 1.99% | viability [1, 6] 2.91% | viability [1, 7] 94.4% | viability [1, 8] 70.1% | viability [1, 9] 1.29% | viability [1, 10] 1.02% | viability [1, 11] 50.6% | viability [1, 12] 43.8% | viability [1, 13] 52.9% | viability [1, 14] 20.3% | viability [1, 15] 39.2% | viability [1, 16] 33.7% | viability [1, 17] 50.5% | viability [1, 18] 16.3% | viability [1, 19] 40.3% | viability [1, 20] 22.9% | viability [1, 21] 49.1% | viability [1, 22] 13.6% | viability [1, 23] 33.8% | viability [1, 24] 23.8% | viability [1, 25] 46.6% | viability [1, 26] 12.6% | viability [1, 27] 39.7% | viability [1, 28] 21.7% | viability [1, 29] 45.2% | viability [1, 30] 11.4% | viability [1, 31] 36.1% | viability [1, 32] 22.2% | viability [1, 33] 41.7% | viability [1, 34] 8.33%
inactive: viability [1, 3] 110% | viability [1, 4] 106%

N[C@@H]1CCCN(c2c(/C=C3\SC(=O)NC3=O)cccc2-c2ccccc2)C1
inactive: viability [1, 3] 108% | viability [1, 4] 122% | viability [1, 6] 112% | viability [1, 7] 116% | viability [1, 8] 121% | viability [1, 10] 111% | viability [1, 11] 119% | viability [1, 12] 119% | viability [1, 13] 103% | viability [1, 14] 108% | viability [1, 15] 105% | viability [1, 16] 108% | viability [1, 18] 111% | viability [1, 19] 108% | viability [1, 20] 115% | viability [1, 21] 101% | viability [1, 22] 109% | viability [1, 23] 105% | viability [1, 26] 106% | viability [1, 28] 103% | viability [1, 30] 106% | viability [1, 31] 115% | viability [1, 32] 119%
active: viability [1, 5] 96.6% | viability [1, 9] 98.1% | viability [1, 17] 96.9% | viability [1, 24] 99.1% | viability [1, 25] 91.3% | viability [1, 27] 93.8% | viability [1, 29] 91.3% | viability [1, 33] 74.6% | viability [1, 34] 97.5%

C[C@H]1NC(=O)NC1=O
inactive: z-score ([2]; MELAS cybrid survival, CellTiter-Glo 48 h, stronger effect = higher value) 0.723
-0.336: z-score ([2]; Rieske KO mouse fibroblast survival, CellTiter-Glo 72 h)

CC#C[C@@]1(O)CC[C@H]2[C@@H]3CCC4=CC(=O)CCC4=C3[C@H](c3ccc(N(C)C)cc3)C[C@@]21C
active: viability [1, 5] 88.4% | viability [1, 6] 89.8% | viability [1, 9] 88.8% | viability [1, 10] 94.8% | viability [1, 13] 93.3% | viability [1, 14] 95% | viability [1, 17] 86.7% | viability [1, 18] 87.4% | viability [1, 21] 84.5% | viability [1, 22] 86.4% | viability [1, 25] 83.6% | viability [1, 26] 89.9% | viability [1, 29] 87.2% | viability [1, 30] 91% | viability [1, 33] 72.1% | viability [1, 34] 89.7%
inactive: viability [1, 3] 124% | viability [1, 4] 104% | viability [1, 7] 112% | viability [1, 8] 114% | viability [1, 11] 122% | viability [1, 12] 108% | viability [1, 15] 118% | viability [1, 16] 110% | viability [1, 19] 122% | viability [1, 20] 111% | viability [1, 23] 113% | viability [1, 24] 118% | viability [1, 27] 121% | viability [1, 28] 118% | viability [1, 31] 162% | viability [1, 32] 140%
